Source: PubChem
This is a sample that favours compounds with a hit; in the whole collection about 11% have one here.
Luciferase inh = blocks purified firefly luciferase enzyme activity; purified P. pyralis luciferase, luminescence, biochemical; Potency, µM (series often up to 115 µM), actives largely listed as inhibitors; 2.5% of 76,000 active; note: nearly all actives have a fitted effect of over 65% in size
Target sequence (P08659 whole entry, looked up): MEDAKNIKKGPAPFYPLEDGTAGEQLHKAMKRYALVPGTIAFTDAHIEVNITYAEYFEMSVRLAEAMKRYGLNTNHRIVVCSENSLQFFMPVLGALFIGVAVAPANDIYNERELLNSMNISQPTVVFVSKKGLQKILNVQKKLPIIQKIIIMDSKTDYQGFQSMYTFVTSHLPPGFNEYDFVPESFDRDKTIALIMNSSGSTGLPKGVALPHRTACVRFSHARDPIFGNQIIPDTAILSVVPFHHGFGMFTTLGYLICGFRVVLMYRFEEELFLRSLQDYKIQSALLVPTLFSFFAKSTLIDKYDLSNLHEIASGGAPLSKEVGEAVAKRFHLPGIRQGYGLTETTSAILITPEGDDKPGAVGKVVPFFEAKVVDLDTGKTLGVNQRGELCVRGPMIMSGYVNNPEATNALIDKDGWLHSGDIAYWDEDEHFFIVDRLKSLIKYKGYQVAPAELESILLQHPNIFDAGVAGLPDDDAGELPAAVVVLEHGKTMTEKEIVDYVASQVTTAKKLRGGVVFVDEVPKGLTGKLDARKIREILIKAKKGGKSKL
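Luminescence read by CCD imaging after purified firefly luciferase (10nM final) was added to substrate buffer holding 10uM D-luciferin and 10uM ATP, pH 7.5, pre-dosed with compound.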
3T3 cytotox = NIH 3T3 cell cytotoxicity | 4.3% of 94,000 active | NIH 3T3 viability, CellTiter-Glo ATP luminescence, 48-72 h | Potency, µM (highest dose often 96.7 µM), inactives show top-dose activity change, negative = cytotoxicity, usual class: inhibitors; note: nearly all actives have a fitted effect of over 55% in size
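Cytotoxicity is measured as loss of cellular ATP: NIH 3T3 cells (400/well) are exposed to compound for 48 or 72 hr at 37 °C, then CellTiter-Glo luminescence is imaged after 10 min at room temperature.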
HEK cytotox = HEK 293 cell cytotoxicity; AID 1345083; HEK 293 viability, ATP luminescence (CellTiter-Glo), 48-72 h; Potency, µM (doses to about 115 µM), inactives show at the highest dose activity change, negative = cytotoxicity, hits mostly inhibitors; 6.6% of 94,000 active; note: nearly all actives have a fitted effect of over 60% in size
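Cells seeded first (HEK 293, 250 cells/well), then compound added by pintool. Incubation ran 48 or 72 hr at 37 degree Celsius. CellTiter-Glo was added and luminescence imaged after 10 min at room temperature.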
NPR1 antag = antagonists of human natriuretic peptide receptor Npr1; HEK293 hNpr1 GloSensor cGMP, ANP-stimulated luminescence; AID 1347048; 1.6% of 76,000 active; Potency, µM (doses to about 46.3 µM), for inactives: top-dose activity change, negative = inhibition, usual class: inhibitors; calls by dose curve; note: nearly all actives have a fitted effect of over 60% in size
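HEK293 cells stably expressing human Npr1 and cGMP GloSensor pGS-40F, loaded 2 h with 2% GloSensor reagent, given compound 30 min at room temperature. Luminescence read before and 20 min after 0.1 nM hNppA.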
* marks the source's active call; other numbers are inactive results; i = inactive; ? = inconclusive; · = no result shown; ! = not active in a repeat; [ ] = remark or other dose. Unless noted, calls come from the whole dose curve; as a rule, active = well fitted curve in the direction sought with a large enough effect; inconclusive = small, poorly fitted or top-dose-only effect, or another doubt; inactive = no such curve, though single readings can be large; an effect the other way counts as inactive or inconclusive. % is set by controls: 0 for no effect and ±100 for the full control effect; potency is the fitted concentration of half-maximal effect.

SMILES	Luciferase inh	3T3 cytotox	HEK cytotox	NPR1 antag
Cc1ccsc1C(=O)N1CCC2(CC1)OC(=NCCc1ccccc1)NC2=O	·	-25%	-20%	·
COc1cccc(N2C(=O)NC(=NC3CCCCC3)C23CCCN(CC2CCCCC2)C3)c1 (centres undefined)	·	28µM*	32µM*	·
Cc1ccccc1NC(=O)c1cnc2c(c1)N(C(=O)CCc1ccccc1)CCC2	i	-21%[138 µM]	100µM*	?
C[C@H]1[C@@H]2[C@H]3OC(=O)[C@@H](C)[C@@H]3CC[C@@]2(C)CC[C@@H]1NC(=O)C1CCCCC1	i	?	100µM*	-20%[70.6 µM]
COc1ncccc1Nc1cnc2ccc(N(C)Cc3ccc(F)cc3)nn12	i	?	45µM*	?
COCCNC(=O)[C@@H]1Cc2cn(Cc3ccccn3)c3cccc(c23)[C@H](CC(C)C)N1	i	?	28µM*	0%[70.6 µM]
CCOC(=O)C1CCN(C(=O)c2cn3ccnc(-c4ccc(OC)cc4)c3n2)CC1	i	?	79µM*	-21%
O=C(Cc1cccs1)N1CCCN(c2cc(-c3ccc(Br)cc3)[nH]n2)CC1	i	35µM*	45µM*	?
Cc1cccc(-c2cccc(CN3CCC(N[S+](=O)([O-])c4cccs4)CC3)c2)c1	·	?	28µM*	·
O=C(C1CCCN(Cc2cccc(-c3cccs3)c2)C1)N1CCN(Cc2ccccc2)CC1 (centres undefined)	·	35µM*	?	·
Cc1ccc(-c2nc(C)c(C(=O)Nc3ccc4c(c3)C(=O)N3CCC[C@H]3C(=O)N4)s2)cc1	28µM*	-11%	?	-7%
O=C(c1cccc(C(F)(F)F)c1)N1CCN(CCn2nc3n(c2=O)CCCC3)CC1	·	-20%	-14%	·
O=C(NCC1CN(Cc2cccc(O)c2)CC12CN(c1ccccc1)C2)c1ccccc1 (centres undefined)	i	28µM*	?	-18%[70.6 µM]
Cn1ncc2c(C(=O)Nc3ccccc3F)cc(-c3ccc(C(F)(F)F)cc3)nc21	·	35µM*	?	·
COc1cc(C(=O)N2CCCN(c3cc(-c4ccc(F)cc4)[nH]n3)CC2)cc(OC)c1OC	i	i	2%	-1%
Cc1nnc(CN2CCC(N3CCCC(C(=O)NCCc4ccccc4)C3)CC2)o1 (centres undefined)	i	3%	i	1%
CCN(CC)Cc1nc(C2(O)CCN(Cc3ccccc3O)CC2)cs1	i	?	-24%[172 µM]	2%[70.6 µM]
COc1ccc(C(=O)Nc2cccc(-c3nnc4n3CCCC4)c2)cc1F	?	-8%	-4%	-4%
CSc1ccc(-c2cccc(C(=O)NCCNC(=O)c3ccccc3C)c2)cc1	·	-42%	25µM*	·
O=C(Nc1ccc(-c2nnc3n2CCCC3)cc1)c1ccccc1F	i	2%	2%	0%
COc1ccccc1-c1ccc(CN2CCC(NC(=O)c3cccc(Cl)c3)C2)cc1 (centres undefined)	·	22µM*	20µM*	·
CS(=O)(=O)N1CCC(Cc2ccc(C(=O)NCCc3ccccc3)cc2)CC1	·	?	11µM*	·
COc1cccc(CCC(=O)N2CCC(Oc3ccc(-c4noc(C5CC5)n4)cc3)C2)c1 (centres undefined)	i	?	?	?
NC(=O)c1cccc2[nH]c([C@H]3CCN(Cc4cccc(Cl)c4)C3)nc12	i	?	56µM*	?
O=C(NCc1ccncc1)c1ccc(-c2ccc(N3CCCCC3)nc2)cc1	?	-29%	?	-4%
SMILES	Luciferase inh	3T3 cytotox	HEK cytotox	NPR1 antag
CCc1cccc2c(C(CC(=O)NCCc3ccccc3)c3cccc4c3OCO4)c[nH]c12 (centres undefined)	?	18µM*	18µM*	-20%
COc1ccc(-c2cn3cc(C(=O)NCC4CCCCC4)nc3s2)cc1	·	-31%	?	·
COc1ccccc1-c1ccc(CN2CCCCC2C(=O)NCc2ccccc2F)cc1 (centres undefined)	·	?	40µM*	·
O=C1OCC2(CCN(Cc3cccc(OC(F)(F)F)c3)C2)N1c1ccncc1 (centres undefined)	i	?	100µM*	7%[70.6 µM]
Cc1cccc(CN2CC[C@@H]3OCC(=O)N(Cc4ccccc4)[C@H]3CC2)c1	i	100µM*	100µM*	-2%[70.6 µM]
CN(C)C(=O)c1ccc2nc(-c3cccnc3)oc2c1	·	-7%[138 µM]	2%[172 µM]	·
CC1=C[C@@H](CNS(=O)(=O)c2cccs2)[C@H](C(C)C)C[C@H]1CC(=O)NCCN1CCOCC1	i	25µM*	-22%	2%
COc1ccccc1N1CCCc2ncc(C(=O)Nc3cccnc3)cc21	i	?	100µM*	-19%[70.6 µM]
Cc1ccccc1N1Cc2c(NC3CCCCCC3)ncnc2N(C)CC1=O	i	?	?	-1%
CN1CCC2(C1)CN(CC1CCOCC1)c1ccc(C(=O)NCCc3ccccc3)cc12 (centres undefined)	i	?	?	7%[70.6 µM]
O[C@@H]1C[C@@H](c2nc(-c3ccc(F)cc3)no2)N(CC2CCCCC2)C1	?	-17%[174 µM]	-24%[172 µM]	0%[70.6 µM]
O=C(Nc1cc(F)ccc1Cl)c1cc2n(n1)CC(c1ccc(Br)cc1)OC2 (centres undefined)	?	-12%	?	-24%
Cc1ncsc1CN1CCCCCCNC(=O)[C@@H]2C[C@@H](C(=O)N3CCc4ccccc4C3)C[C@@H]21	i	-19%	89µM*	-18%
Cc1ccc2nc(C3CCCN(Cc4cccc(-c5cccnc5)c4)C3)[nH]c(=O)c2c1 (centres undefined)	i	?	32µM*!	-26%
Cc1cccc(-n2nc(C)c(CCC(=O)N(C)C(C)C)c2Oc2ccc(F)cc2F)c1	i	40µM*	?	?
COCC(=O)N1CCC(C(=O)N2CCC(c3nc4ncccc4[nH]3)CC2)CC1	·	-16%	-9%	·
Cc1ccc(NC(=O)C2CCN(c3cc(C(F)(F)F)ncn3)CC2)c(C)c1	i	-17%	?	?
Cc1ccc(C(=O)N2CCC3(CC2)CC(N(Cc2ccccc2)C2CC2)CCO3)s1 (centres undefined)	i	?	?	-25%
O=C1NC2(CCN(C(=O)Cc3ccccc3)C2)OCc2ccccc21 (centres undefined)	i	-29%[138 µM]	100µM*	14%[70.6 µM]
COc1ccc(Cl)cc1-c1ccc2c(c1)C(=O)N1CCN(C(=O)C3CCNCC3)C[C@@H]1C(=O)N2	i	i	-9%	-4%
C=CCNC(=O)c1cccn2cncc12	i	-2%[174 µM]	-18%[230 µM]	-2%[70.6 µM]
COc1ccc(Nc2ncc(-c3ccccc3OC)c3c2OCC3)cn1	32µM*	?	?	?
O=C(NCC1CC1)c1ccc2nc(-c3ccccn3)oc2c1	·	?	112µM*	·
Cc1cn2nc(C(=O)NCc3ccccc3Cl)cc2c(=O)[nH]1	?	-12%	-7%	19%
CN1CCN(C(=O)c2ccc(-c3ccc(N4CCSCC4)nc3)cc2)CC1	35µM*	?	?	-29%
Cc1c(F)cccc1NC(=O)Nc1cccc(-c2nnc3n2CCCC3)c1	?	i	11%	3%
O=C(O)Cn1ccc2cc(OCCc3cccc(-c4ccc(Cl)cc4)c3)cnc21	i	?	?	-5%[70.6 µM]
COc1ccc(-c2cc(C(=O)NC3CCNCC3)c3c(C)nn(-c4ccccc4)c3n2)cc1	·	7.1µM*	25µM*	·
